Assay outcomes deposited in PubChem BioAssay by National Center for Advancing Translational Sciences (NCATS).
Rows were chosen to be rich in hits. Some 1.1% of all compounds tested hit in one or more screens of this group.
gsp agonist – activates gsp, the McCune-Albright syndrome mutation; gsp mutant cells, cAMP HTRF, 30 min; Potency, µM (series often up to 76.9 µM), for inactives: at the highest dose activation (cAMP increase), hits mostly activators; 0.13% of 340,000 active; active = well fitted activation curve with a large enough effect; inconclusive = small, poorly fitted or top-dose-only effect, or another doubt; inactive = no such curve, though single readings can be large or run the other way; cell line not stated here;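 note: phosphodiesterase inhibitor Ro 20-1724 added with compounds to block cAMP breakdown; potency is the fitted concentration of half-maximal effect; nearly all actives have a fitted effect of over 60% in size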
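Cells stably selected in G418 were plated at 2000/well, grown 16-24 hr, then given compounds in DMSO with the PDE inhibitor […] (300 uM solution added) for 30 min at 37C; cAMP was read by HTRF.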
RXFP1 antagonist – antagonists of human relaxin receptor RXFP1; 0.59% of 350,000 active; Q9HBX9; HEK293-RXFP1, relaxin-stimulated cAMP HTRF, 30 min; stronger effect = lower value; activity change, negative = inhibition, % at 57.5 µM;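 active = activity change of -60% or lower, but not beyond a set lower limit; inconclusive = change between -60% and -40%, or beyond the set limit; inactive = change above -40%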; note: % is set by controls: 0 for no effect and ±100 for the full control effect
RXFP1 ag – activates the human relaxin receptor RXFP1 | 0.3% of 370,000 active | HEK293T-RXFP1 cAMP TR-FRET, 30 min; response scale: percent of porcine relaxin response, buffer zero | Potency, µM (series often up to 57.5 µM), for the others: top-dose activation, usual class: activators | AID 2676; note: potency is the fitted concentration of half-maximal effect; % is set by controls: 0 for no effect and ±100 for the full control effect; nearly all actives have a fitted effect of over 60% in size
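cAMP rise read by TR-FRET after 30 min, 37C compound exposure (up to 58 uM) in RXFP1-transfected HEK293 cells with Ro 20174 present. EC50 from Hill-equation fits, with 29 nM porcine relaxin as 100% and buffer as basal.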
Tb PFK inh – blocks T. brucei phosphofructokinase; O15648; T. brucei PFK, ADP-Glo luminescence; Potency, µM (top dose mostly 57.5 µM), without a hit: at the highest dose activity, negative = inhibition, actives largely listed as inhibitors; 0.17% of 330,000 active;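 note: potency is the fitted concentration of half-maximal effect; 0% = uninhibited 1x PFK enzyme wells and -100% = no-enzyme wells; nearly all actives have a fitted effect of over 60% in size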
Target sequence (O15648 whole entry, looked up): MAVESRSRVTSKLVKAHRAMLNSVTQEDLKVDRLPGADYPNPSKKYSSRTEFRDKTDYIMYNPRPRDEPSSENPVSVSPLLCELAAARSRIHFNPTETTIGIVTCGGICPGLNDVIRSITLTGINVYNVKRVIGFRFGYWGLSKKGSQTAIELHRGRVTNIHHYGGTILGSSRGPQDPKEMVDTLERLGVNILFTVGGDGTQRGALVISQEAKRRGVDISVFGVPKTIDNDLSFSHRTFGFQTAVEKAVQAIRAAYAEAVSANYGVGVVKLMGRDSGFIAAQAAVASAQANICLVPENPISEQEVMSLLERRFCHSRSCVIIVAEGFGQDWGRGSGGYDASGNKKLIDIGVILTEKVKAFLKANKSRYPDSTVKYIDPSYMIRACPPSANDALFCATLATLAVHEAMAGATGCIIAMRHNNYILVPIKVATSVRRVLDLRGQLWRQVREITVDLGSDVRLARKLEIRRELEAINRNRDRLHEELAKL
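Compounds were pin-transferred as a titration series up to 57 uM into substrate buffer (0.5 mM F6P, 0.1 mM ATP, pH 8.0), then 1.25 nM PFK was added and reactions ran 45 min before ADP-Glo detection.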
gsp antag – antagonists of gsp mutant (McCune-Albright syndrome); gsp-mutant cells, cAMP HTRF, 30 min; Potency, µM (doses to about 76.9 µM), inactives show top-dose activity change, negative = inhibition, actives largely listed as inhibitors; 0.4% of 340,000 active; calls by dose curve; cell line not stated here;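 note: intracellular cAMP measured with PDE inhibitor Ro 20-1724 present during compound exposure; potency is the fitted concentration of half-maximal effect; % is set by controls: 0 for no effect and ±100 for the full control effect; nearly all actives have a fitted effect of over 65% in size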
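Measurement of cellular cAMP by homogeneous time-resolved fluorescence following a 30 min compound exposure at 37C. The PDE inhibitor […] was present throughout; the assay buffer was DPBS with 0.05% BSA and 0.005% Tween 20.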
p53 reactivator – re-activators of mutant p53; H1299 p53-A138V BP100-luciferase reporter, luminescence, 24 h; Potency, µM (highest dose often 92.2 µM), for inactives: at the top dose activity change, positive = activation, hits mostly activators; 0.063% of 320,000 active; note: potency is the fitted concentration of half-maximal effect; % of control where 0% means no effect; nearly all actives have a fitted effect of over 45% in size
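H1299 (p53-null), stable ts p53-A138V + BP100-Luc; 1000 cells/well, Opti-MEM/10% FBS; cpd 4 pt, 1:5; 24 h, 37 deg C, 5% CO2; detection reagent 10 min RT; luminescence.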
Numbers without * were called inactive; ? = inconclusive; . = no result given; [ ] = dose if it differs, or a comment. Unless noted, calls come from the whole dose curve; as a rule, active = well fitted curve in the direction sought with a large enough effect; inconclusive = small, poorly fitted or top-dose-only effect, or another doubt; inactive = no such curve, though single readings can be large; an effect the other way counts as inactive or inconclusive.

SMILES	gsp agonist	RXFP1 antagonist	RXFP1 ag	Tb PFK inh	gsp antag	p53 reactivator
Cc1ccc(-c2nnc(Nc3ccc(F)cc3)c3ccccc23)cc1S(=O)(=O)N1CCN(C)CC1	.	-4	6%	.	.	.
Cc1cnc(NC(=O)Cc2ccccc2Cl)s1	-39%	-64*	2%	-1%	6%	6%
CCc1ccc(N(CC)C(=O)c2ccc3c(Cl)c4c(nc3c2)CCC4)cc1	-33%	-76*	2%	2%	-29%	-6%
O=C(Nc1ccc(N2CCN(c3ncccc3C(F)(F)F)CC2)nc1)c1cccs1	3%[15.4 µM]	-69*	3%	3%	50µM*	-12%
Cc1c(-c2cccc(NC(=O)Nc3ccc(Cl)cc3)c2)nc2ncccn12	.	-36	11%	.	.	.
COc1ccc(OC)c(NC(=O)c2cccc(N3C(=O)C4C5C=CC(C6CC56)C4C3=O)c2)c1 (stereo unspecified)	-48%	-10	2%	-6%	28µM*	-2%
Cc1cccc(C)c1NC(=O)C1CCN(S(=O)(=O)c2cccc3nsnc23)CC1	.	.	4%	.	.	.
COc1cc(/C=N/NC(=O)CCC(=O)Nc2ccc(F)cc2)ccc1O	-10%[15.4 µM]	1	-3%	0%	4%	11%
O=[N+]([O-])c1ccccc1CSc1nnc2ccccn12	27%[15.4 µM]	-8	5%	2%	9%	13%
Nc1ccc(N=Nc2ccccc2)c(N)n1	.	-22	1%	3%	5%	?
CCCC(=O)OCCNc1cc(Sc2nc3ccccc3[nH]2)c2nonc2c1[N+](=O)[O-]	11%	?	2%	21µM*	?	-27%
Cc1cc(-c2ccc(S(=O)(=O)NCc3ccc(F)cc3)cc2)on1	-48%	0	2%	1%	0.79µM*	4%
CN(Cc1cccc(F)c1)CC(O)COCc1ccccc1Cl (stereo unspecified)	9%	-27	3%	-3%	11µM*	9%
CC1CN(Cc2c(O)ccc3c(=O)c(-c4ccccc4)coc23)CC(C)O1 (stereo unspecified)	8%[15.4 µM]	-3	-1%	1%	-10%	-3%
Cn1c(=O)c2sccc2n2c(CCCC(=O)NCc3cccnc3)nnc12	?	26	13µM*	1%	20%	7%
Cc1ccc(C)c(N2CCN(C(=O)C3CCN(C(=O)c4cc5sccc5n4C)CC3)CC2)c1	.	-38	0%	.	.	.
COc1ccc(OC)c(/C=C2\SC(=S)N(NS(=O)(=O)c3ccccc3)C2=O)c1	?	0	1%	28%	18µM*	-9%
O=C(O)CSc1cc(C(F)(F)F)nc(-c2ccccn2)n1	5%	-3	-5%	5%	7%	-5%
N=C1N=C(N)c2cc3ccccc3cc21	.	-80*	.	.	.	.
O=C1c2cc(S(=O)(=O)NCCO)ccc2-c2ccc(S(=O)(=O)NCCO)cc21	0%[15.4 µM]	5	4%	5%	8%	8%
O=c1oc2cc(O)ccc2c2ccccc12	8.9µM*	31	14µM*	0%	13%	0%
CCOC(=O)c1nnn(-c2nonc2N)c1CN1CCCC1	-58%	8	-2%	1%	50µM*	.
O=C(Nc1ccc(Cl)c(S(=O)(=O)N2CCOCC2)c1)C1=NN(c2ccccc2)C(=O)CC1	-8%[15.4 µM]	-12	.	-2%	-8%	-5%
Nc1ncccc1C(=O)OCC(=O)N1CCN(S(=O)(=O)c2ccc(Cl)cc2)CC1	2%	0	1%	-2%	-8%	-9%
CC(C)c1ccc(NS(=O)(=O)c2ccc3c(c2)oc(=O)n3C)cc1	-3%	-1	-1%	1%	-10%	5%
SMILES	gsp agonist	RXFP1 antagonist	RXFP1 ag	Tb PFK inh	gsp antag	p53 reactivator
CCN(CC)C(=O)CSc1ncnc2sc(-c3ccccc3)cc12	6%	-29	3%	-2%	40µM*	21%
O=C(NN=C1C2CC3CC(C2)CC1C3)c1ccncc1	?	-3	2%	-1%	3%	-3%
O=C(CCCn1c(=S)[nH]c2cc3c(cc2c1=O)OCO3)N1CCN(c2ccc(Cl)cc2)CC1	-30%	-116*	2%	2%	-9%	-17%
CCN(C(=O)[C@@H]1CCCN1C(=O)c1cccs1)c1nc2cc(Cl)ccc2s1	12%[15.4 µM]	-14	1%	0%	-17%	13%
CCN(CC)S(=O)(=O)c1nnc(NC(=O)c2ccccc2Cl)s1	.	-19	0%	.	.	.
O=C(CN1CCOc2ccccc21)NC1CCN(Cc2ccccc2)CC1	1%	-3	1%	-1%	5%	-2%
CCN(C(=O)c1ccco1)c1nnc(-c2ccc(OC)cc2)s1	32µM*	-14	?	2%	-1%	?
CC1(C)N=C(N)N=C(N)N1CCCCc1ccccc1	14µM*	-6	.	.	-11%	.
O=C(CN1CCCCC1)Nc1ccccc1	-14%	-10	3%	1%	15%	-1%
O=C1CCSC2(C(=O)N(Cc3ccc(F)cc3)c3ccccc32)N1c1ccc(F)c(F)c1 (stereo unspecified)	.	-72*	-2%	.	.	.
CCOC(=O)c1cc(-c2ccccc2)sc1NC(=O)C(C)OC(=O)c1cccc(S(=O)(=O)N(C)C)c1 (stereo unspecified)	-3%[15.4 µM]	-3	2%	-1%	4%	-12%
CCOc1ccc(CC(=O)Nc2c(C(=O)c3ccc(C)cc3)oc3ccccc23)cc1OCC	.	.	4%	.	.	.
CCC(=O)OCCNc1cc(Sc2nccn2C)c2nonc2c1[N+](=O)[O-]	-25%	-90*	6%	-22%	-20%	-40%
CCOC(=O)CC(NC(=O)Cn1nnc(-c2ccc(Cl)cc2)n1)c1ccc(OC)cc1 (stereo unspecified)	.	.	2%	.	.	.
O=C(Nc1nc(-c2ccccn2)cs1)C1CC1	-30%	.	0%	-2%	3%	22µM*
CCc1nonc1NC(=O)c1oc2cc(C)c(C)cc2c1C	-3%	12	-2%	-2%	1%	2%
CCCCn1c(N2CCC(Cc3ccccc3)CC2)nc2c1c(=O)[nH]c(=O)n2C	15%	-90*	1%	-6%	9%	-17%
NC(Cc1ccc(O)cc1)c1cn([C@@H](CCC(=O)O)C(=O)N2CCNCC2)nn1 (stereo partly specified)	.	.	2%	-2%	-3%	1%
CN(c1ccccc1)c1nc(N)c([N+](=O)[O-])c(Nc2ccccc2)n1	-13%	-21	6%	1%	5%	-2%
CCOc1ccc(/C=C2\SC(=S)NC2=O)cc1OC	-26%	-73*	1%	2%	?	11%
O=C1/C(=C2\C(=O)N(Cc3ccc(F)cc3)c3ccccc32)SC(=S)N1CCS(=O)(=O)O	-51%	-72*	0%	-29%	-1%	-2%
CC(C)CCn1c2ccccc2c2cc(CC(N)=O)ccc21	2%	-72*	0%	3%	1%	0%
